Values joined by “and” are separate entries in the source; they are usually repeats but may differ in a detail not shown here. Equal values may be shown once. The campaign covered roughly 420,000 compounds. About 64,000 (15%) were called active. Another 27% or so got no clear call; they are omitted. Calls come from the whole dose curve; as a rule, active = well fitted inhibition curve with a large enough effect; inconclusive = small, poorly fitted or top-dose-only effect; inactive = flat fitted curve, though single readings scatter. These entries were drawn from the full list. Entries that show only a call come without a potency. Peptide text beside a SMILES is read from it.
Assay: qHTS for Inhibitors of human tyrosyl-DNA phosphodiesterase 1 (TDP1): qHTS in cells in absence of CPT; note: nearly all actives have a fitted effect of over 55% in size
Details: DT40 Tdp1-/- hTDP1 cells, no CPT, ATP luminescence, 48 h; activity change, negative = growth inhibition: at 46.2 µM (top of the series)
Method in brief: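 Growth of hTDP1-complemented DT40 Tdp1-knockout cells is measured by ATP luminescence after at least 48 hr compound exposure at 37 °C, with DMSO substituting for the 20 nM CPT used in the parallel screen.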
Potency is the fitted concentration of half-maximal effect.

Row | Compound | Potency
1 | COc1ccc2c(c1)CCc1c(C(=O)Nc3c(C)n(C)n(-c4ccccc4)c3=O)noc1-2 | inactive
2 | Cc1cccc(NC(=O)C(C)SCc2ccccc2)c1 (configuration not stated) | inactive
3 | COc1ccc2c(c1OC)C(=O)OC2c1c(O)nc(SC)n(-c2ccccc2)c1=O (configuration not stated) | inactive
4 | CCOC(=O)N1CCN(C(=O)CSc2nc(=O)n3cccc(C)c3n2)CC1 | inactive
5 | O=C(Nc1cnccn1)c1cccnc1 | inactive
6 | COCCN(CC(=O)Nc1ccccc1C)S(=O)(=O)c1ccc(S(=O)(=O)N2CCCC2)cc1 | inactive
7 | Cc1cccc(NS(=O)(=O)c2ccc(-c3cnc(C4CC4)o3)cc2)c1 | 0.58 µM (active)
8 | S=c1[nH]nc(-c2ccncc2)n1/N=C/c1ccccc1Cl | inactive
9 | CCCCNC(=O)C1CCCNC1=O (configuration not stated) | inactive
10 | Cc1ccc(S(=O)(=O)N2CCN(C(=O)COC(=O)CNC(=O)c3ccc(C(C)(C)C)cc3)CC2)c(C)c1 | inactive
11 | COCCn1c(CN(Cc2ccccc2)Cc2ccccc2)nc2c1c(=O)n(C)c(=O)n2C | 25.9 µM (active)
12 | COc1ccc(-c2c(-c3cc(OC)cc(OC)c3)n(C)c3ccc(-c4ccn[nH]4)cc23)cc1 | 25.9 µM (active)
13 | COCCCNC(=O)C1CC(=O)N(CCc2ccc(F)cc2)C1 (configuration not stated) | inactive
14 | CCOC(=O)c1c(C)[nH]c(C)c1S(=O)(=O)NCC(=O)NCc1cccc(C)c1 | inactive
15 | CCOc1ccc(-n2c(SC(C)C(=O)OC)nc3c(c2=O)SCC3)cc1 (configuration not stated) | inactive
16 | CCCCCNC(=O)C(c1ccc(OC)cc1)n1c(=O)c(-c2ccccc2)nc2ccccc21 (configuration not stated) | 20.6 µM (active)
17 | COC(=O)[C@@]12C[C@@H](CC(=O)NCCCCc3ccccc3)C(=O)N(CCc3ccc(OC)c(OC)c3)C1=CCC(C)(C)C2 | 20.6 µM (active)
18 | COc1cc2c(C(=O)N(C)c3cc(Cl)ccc3OC)cn(C)c(=O)c2cc1OC | inactive
19 | CCn1c(/C=C/c2ccc([N+](=O)[O-])o2)nc2ccccc2c1=O | 2.59 µM (active)
20 | O=S(=O)(c1ccc(F)cc1)N1CCN(C(=S)NCc2ccco2)CC1 | inactive
21 | C#CCN(C[C@H]1[C@H](OC(=O)NC2CCCC2)[C@H](OC(=O)NC2CCCC2)C[C@H]2C(=O)N(c3ccccc3)C(=O)[C@@H]12)S(=O)(=O)c1ccc(C)cc1 | inactive
22 | OCC(CO)(CO)NCc1ccc(-c2ccccc2)cc1 | inactive
23 | CCOc1ccc(S(=O)(=O)Nc2ccc(OC)nc2)cc1 | 23.1 µM (active)
24 | CC(=O)c1cccc(NC(=O)c2nc(-c3ccccc3)n(-c3cccc(C)c3)n2)c1 | 10.3 µM (active)
25 | Cc1ccc(N(C)C(=O)C2CCN(S(=O)(=O)c3ccc4c(c3)CCCN4C(=O)C3CCC3)CC2)cc1 | 16.4 µM (active)

Row | Compound | Potency
26 | CC1CCN(C(=O)CCNC(=O)c2ccccc2)CC1 | inactive
27 | Cc1ccc(CN(C)Cc2cc(=O)oc3cc(C)c(Cl)cc23)cc1 | inactive
28 | CC1CCCCN1C(=S)NCc1ccccc1 (configuration not stated) | inactive
29 | CC(NCC(=O)Nc1ccccc1C(=O)NC1CC1)c1ccccc1Cl (configuration not stated) | inactive
30 | CCCc1cc(=O)[nH]c2nnc(SCC(=O)Nc3nnc(SCC)s3)n12 | inactive
31 | COc1cccc(NC(=O)CSc2nnc(Cc3ccc(OC)c(OC)c3)o2)c1 | inactive
32 | CCCCN(C(=O)CSCc1ccc(C)cc1)c1c(N)n(Cc2ccccc2)c(=O)[nH]c1=O | 25.9 µM (active)
33 | Nc1ncnc2c1ncn2[C@@H]1O[C@H](CNCc2cccn2-c2nccs2)[C@@H](O)[C@H]1O | inactive
34 | CC1CCN(C(=O)COC(=O)c2cc(=O)[nH]c3ccccc23)CC1 | inactive
35 | CN(CC(=O)N1CCN(c2ccccc2)CC1)S(=O)(=O)c1cccs1 | inactive
36 | COc1ccc(NC(=O)CNC(=O)Cc2ccccc2)cc1OC | inactive
37 | CCOC(=O)c1c(C)[nH]c2c1-c1ccccc1C(=O)C2=O | 0.651 µM (active)
38 | Cc1ccccc1CSCCNC(=O)C1CCN(S(=O)(=O)Cc2ccccc2)CC1 | inactive
39 | COc1ccc(-c2nc3cc(C)ccn3c2NC2CCCCC2)cc1SC1CCCCC1 | 20.9 µM (active)
40 | COc1ccc(N2CCN(C(=O)c3cn(C)c4ccc(S(=O)(=O)N5CCOCC5)cc4c3=O)CC2)cc1 | inactive
41 | COc1ccccc1C(c1nnnn1CC1CCCO1)N1CCN(c2ccccc2)CC1 (configuration not stated) | inactive
42 | O=C(COC(=O)c1cncc(Br)c1)Nc1ccc(S(=O)(=O)N2CCOCC2)cc1 | inactive
43 | Cc1ccc2nc(N3C(=O)C(O)=C(C(=O)c4ccco4)C3c3cccc(O)c3)sc2c1 (configuration not stated) | inactive
44 | O=C(Nc1cccc(F)c1)c1cc(-c2ccco2)nc2ccccc12 | inactive
45 | C/C(=N/NC(=O)c1ccn(C)n1)c1ccncc1 | inactive
46 | Cc1ccc(Cl)cc1NC(=O)C(C)n1nnc2sc(-c3ccccc3)cc2c1=O (configuration not stated) | inactive
47 | CC(=O)Nc1ccc2nc(SCCOc3cc(C)cc(C)c3)sc2c1 | 16.4 µM (active)
48 | Cc1cc(C(F)(F)F)nc(SCC(=O)Nc2nccs2)n1 | inactive
49 | COc1ccc(F)cc1S(=O)(=O)NCC(c1ccc2c(c1)OCO2)N1CCN(C)CC1 (configuration not stated) | inactive
50 | Nc1nc(SCC(=O)NCCN2CCOCC2)nc2sc3c(c12)CCC3 | inactive

Row | Compound | Potency
51 | CCn1ncc(CNC(=O)C2(C)CC2(Br)Br)c1C (configuration not stated) | inactive
52 | Cc1ccc(CCC(=O)Nc2ncc(Cc3cc(Cl)ccc3Cl)s2)o1 | 0.58 µM (active)
53 | COc1ccc(CC2c3cc(OC)c(OC)cc3CC[N+]2(C)CCC(=O)OCCCCCOC(=O)CC[N+]2(C)CCc3cc(OC)c(OC)cc3C2Cc2ccc(OC)c(OC)c2)cc1OC (configuration not stated) | 13 µM (active)
54 | Cc1cccc(N)c1SC1CCCCC1O (configuration not stated) | inactive
55 | O=C(c1ccccc1)N1CCN(C(=O)N2CCCCC2)CC1 | inactive
56 | Cc1cccc(N=C2NN=C(c3c[nH]c4ccccc34)CS2)c1 | inactive
57 | COc1cccc(C(=O)n2ccc(-c3cccs3)n2)c1 | inactive
58 | COc1cc(C(C)=O)ccc1OC(=O)CN1C(=O)c2ccccc2C1=O | inactive
59 | CC(C)=CCc1ccc(O)c(=O)cc1C(C)C | 20.6 µM (active)
60 | CCCCNC(=O)CSc1nc2cc3c(cc2c(=O)n1CCCCCC(=O)NCc1ccc2c(c1)OCO2)OCO3 | inactive
61 | CC(C)C[C@@H](NC(=O)[C@H]1CCCN1C(=O)Cc1ccccc1)C(N)=O (HELM PEPTIDE1{[O=C(Cc1ccccc1)[*:2]].[dP].[dL].[am]}$$$$V2.0) | inactive
62 | O=C(c1ccc2c(c1)OCO2)N1CCN(C(=O)c2ccco2)CC1 | inactive
63 | CCCN(CCC)CCNC(=O)c1ccc2c(c1)NC(=O)C(CS(=O)(=O)Cc1cccc(Br)c1)N2 (configuration not stated) | inactive
64 | O=C(c1c(Cl)cccc1Cl)N1CCN(c2cccc3[nH]ccc23)CC1 | inactive
65 | CC(=O)CCC(=O)c1ccc2ccccc2c1 | inactive
66 | CCOC(=O)N1CCN(CC(=O)Nc2cc(C)nn2-c2nc3ccccc3s2)CC1 | 23.1 µM (active)
67 | Cc1cccc(-n2nc3c(c2NC(=O)c2cc4ccccc4o2)CS(=O)(=O)C3)c1 | inactive
68 | Cc1c(Br)c([N+](=O)[O-])nn1C(C)C(=O)Nc1nccs1 (configuration not stated) | inactive
69 | CSCC[C@H](NC(=O)NCCc1ccc(F)cc1)C(=O)O | inactive
70 | CC(NC(=O)Nc1cccc([N+](=O)[O-])c1)c1ccc2c(c1)OCO2 (configuration not stated) | inactive
71 | O=C(c1cn2ccccc2n1)N1CCc2c([nH]c3ccccc23)C1c1ccccn1 (configuration not stated) | inactive
72 | COc1cc2c(cc1OC)C(c1ccncc1)CC(=O)N2 (configuration not stated) | inactive
73 | O=c1[nH]c2c(c(=O)n1Cc1ccccc1)CCC2 | inactive
74 | C/C(Cc1ccccc1)=N\NC(=O)CNC(=O)c1cccc(Br)c1 | inactive
75 | CCOC(=O)N1CCN(C(=O)c2cnc3n(c2=O)CCS3)CC1 | inactive

Row | Compound | Potency
76 | O=C1C=C(NCCNc2c(F)c(F)c(CO)c(F)c2F)CCC1 | inactive
77 | COCCN(C(=O)c1ccccc1F)c1c(N)n(Cc2ccccc2)c(=O)[nH]c1=O | inactive
78 | COc1ccc(-n2c(SCC(=O)Nc3sc4c(c3C#N)CCCC4)nnc2-c2ccc(O)cc2)cc1 | inactive
79 | Cc1cnc(NC(=O)c2ccc(Cl)nc2)s1 | inactive
80 | Cc1ccc(NC(=O)COC(=O)CN2CCCCCC2=O)c(C)c1 | inactive
81 | NC(=O)CCC(NS(=O)(=O)c1ccc(Cl)cc1)C(=O)NCc1ccccc1Cl (configuration not stated) | inactive
82 | Fc1cccc(CSc2nnc3ccc(-c4ccncc4)nn23)c1 | inactive
83 | O=C(COc1ccc([N+](=O)[O-])cc1Cl)Nc1ccc2[nH]c(=O)[nH]c2c1 | inactive
84 | Nc1cc(C(F)(F)F)ccc1N1CCOCC1 | inactive
85 | CC(C)c1cc(Cn2c3ccccc3c(=O)n2C(C)Cn2cc(C3CC3)nn2)on1 (configuration not stated) | inactive
86 | O=[N+]([O-])c1ccccc1S(=O)(=O)Nc1cccc2cccnc12 | 2 µM (active) and 2.59 µM (active)
87 | CCC(C)(C)NC(=O)C(c1ccc(O)cc1)N(Cc1ccco1)C(=O)CCC(=O)Nc1ccccn1 (configuration not stated) | inactive
88 | CC1(C(=O)Nc2ccc3c(c2)OCCO3)CN(S(C)(=O)=O)CC(=O)N1Cc1cccc(F)c1 (configuration not stated) | inactive
89 | CCc1ccc(N2C(=O)CN(S(=O)(=O)CC)CC2(C)C(=O)NC2CCCCC2)cc1 (configuration not stated) | inactive
90 | Cc1nc(N)nc(SCc2ccc([N+](=O)[O-])cc2)c1N | 25.9 µM (active)
91 | O=C(NC1=NCCS1)[C@H](Cc1ccccc1)N1C(=O)c2ccccc2C1=O | inactive
92 | Cc1cc(NC(=O)c2cc3ccccc3o2)no1 | inactive
93 | CN(Cc1ccccn1)Cc1nc(-c2ccc(Cl)cc2)no1 | inactive
94 | CC(C)OCC(O)CN1CCN(C(c2ccccc2)c2ccccc2)CC1 (configuration not stated) | inactive
95 | CN(CCN1CCOCC1)Cc1nc(-c2ccc3c(c2)OCO3)no1 | inactive
96 | COc1ccc(N2CCC(N3CCN(C)C(CCO)C3)CC2)cc1 (configuration not stated) | inactive
97 | Cc1cccc(NC(c2cccc(F)c2)c2ccc3ccc(C)nc3c2O)n1 (configuration not stated) | 5.8 µM (active)

Reference: PubChem BioAssay AID686978 (National Center for Advancing Translational Sciences (NCATS), 2013)
